Screening data as filed in PubChem BioAssay.
This excerpt belongs to a sample that is enriched for hits.
RMI FANCM FP = disruptors of RMI1/RMI2 association with MM2 peptide – biochemical, fluorescence polarization, human, primary screen; RMI core complex with F-MM2 peptide; active compounds read low; FP signal (polarization) at 33 µM; hit rate 0.58% among 70,000; AID 1159607, 2016; in the data active = FP signal below about 40
Of the large screens only hits and unclear results are named; the others gave an inactive call; ! = not active in a repeat.

O=C(CSc1nnc2ccc(-c3ccncc3)nn12)Nc1ccc(F)cc1	none
O=C(Oc1ccc(NS(=O)(=O)c2ccc3ccccc3c2)cc1Cl)c1ccccc1	RMI FANCM FP 29
CCn1c(SCC(=O)Nc2ccccc2)nc2c(c1=O)SC(C)C2 (stereo unspecified)	none
COC(=O)C1=C(C)NC(C)=C(C(=O)OC(C)C)C1c1cccc2nonc12 (stereo unspecified)	none
O=C(Nc1nnc(-c2cc(Cl)sc2Cl)o1)c1cccs1	none
COc1ccc(C(=O)N/N=C\c2c(C)nn(-c3ccccc3)c2N2CCCCC2)cc1OC	none
COc1ccc(N2CC(CNC(=O)Nc3ccc(C(F)(F)F)cc3)CC2=O)cc1 (stereo unspecified)	none
O=C(CCCN1C(=O)/C(=C2\SC(=S)N(CCCC(=O)Nc3cccc(C(=O)O)c3)C2=O)SC1=S)Nc1cccc(C(=O)O)c1	none
COc1cc2cc(=O)[nH]c(C)c2cc1OC	none
O=C(c1ccco1)N1CCN(C(=O)c2cn(Cc3ccc(F)cc3)nc2OCc2ccc(F)cc2)CC1	none
Cc1ccc(S(=O)(=O)Nc2ccc(-c3cn4c(n3)SCC4)cc2)s1	none
Cc1ccc(NC(=O)NCCS(=O)(=O)c2c(C)n(Cc3ccccc3)c3ccccc23)cc1C	RMI FANCM FP 31
Cc1cc(C(=O)CSc2ncnc3scc(-c4ccccc4)c23)c(C)n1-c1ccccc1F	none
CCn1nc(C)cc1C(=O)Nc1nc2c(s1)CC(C)CC2 (stereo unspecified)	none
O=C(Cc1cccs1)Nc1onc2c1CCCC2	none
Cc1nnc(SCC(=O)Nc2nccs2)n1-n1cccc1	none
CC(C)c1cc(=O)[nH]c(-n2nc(-c3cccs3)cc2NC(=O)c2cccs2)n1	none
Cc1ccc2[nH]c3c(=O)n(CCC(=O)N4CCC(C(N)=O)CC4)cnc3c2c1	none
CCN(c1ccccc1)S(=O)(=O)c1ccc(Cl)c(N)c1	none
Cc1ccccc1C(=O)NCCn1cc(SCc2ccccc2)c2ccccc21	none
COc1ccc(/C=C2\SC(=S)N(CCC(=O)Nc3cc(C)on3)C2=O)cc1OC	none
Nc1ncncc1-c1ccc(Cl)cc1	none
COc1ccc(CC(=O)NCCCn2nc(-c3ccc(Cl)cc3)ccc2=O)cc1OC	none
CN(C)c1ccc(C2=CC(C3CC3)=C(C#N)C(=C(C#N)C#N)N2)cc1	RMI FANCM FP 31
O=C1c2ccccc2C(=O)c2c(Sc3cccc4c3C(=O)c3ccccc3C4=O)cccc21	none
Brc1ccc(-c2ccc(Br)s2)s1	none
Cc1cc(SCC(N)=O)nc2ccccc12	none
O=C(Cc1csc(NC(=O)Nc2cccc(Cl)c2)n1)Nc1ccc(Oc2ccccc2)cc1	none
O=C(c1ccc2c(c1)OCCO2)N1CCCCC1	RMI FANCM FP -20
O=C(CSc1nnc(NC(=O)CSCc2ccccc2)s1)Nc1nccs1	none
NS(=O)(=O)c1ccc(N=Cc2cc(Br)ccc2O)cc1	none
Cc1ccc(S(=O)(=O)Oc2cc(=O)n(-c3ccccc3)c3c2c(=O)n(C)c(=O)n3C)cc1	none
CC(=O)N1CCc2ccc(NC(=O)c3c(-c4ccccc4Cl)noc3C)cc21	none
CCCOc1cccc2c1CCN(Cc1ccc(Cl)cc1)C2=O	none
COc1ccc(-c2nc(SC(CC(=O)NCCN3CCOCC3)c3ccc(OC)cc3)n[nH]2)cc1 (stereo unspecified)	RMI FANCM FP 22
Nc1ncnc(Cl)c1N	RMI FANCM FP 17
CCOc1ccc(S(=O)(=O)Nc2cc(-c3c(O)ccc4ccccc34)c(O)c3ccccc23)cc1	none
O=C1CNC(=S)N1Cc1ccco1	none
COCCCN1COc2ccc3cc(-c4cc(OC)ccc4OC)c(=O)oc3c2C1	RMI FANCM FP 35
c1cn2c(n1)NCC2	RMI FANCM FP -22
COc1ccc2oc(-c3csc(NC(=O)c4cc(OC)c(OC)c(OC)c4)n3)cc2c1	none
Cc1onc(-c2ccccc2Cl)c1C(=O)Nc1ccc2c(c1)COCO2	RMI FANCM FP 1
Cc1ccc(OCCN2CCN(c3c4c(c(C#N)c5nc6ccccc6n35)CCCC4)CC2)cc1	none
CCOC(=O)N1CCC(NC(=O)c2sc3ccccc3c2Cl)CC1	none
Cn1c(Cc2ccsc2)nnc1SCC(=O)Nc1cc(Cl)cc(Cl)c1	none
CN1CCN2c3ncccc3Cc3ccccc3C2C1 (stereo unspecified)	none
COC(=O)N1CCc2c(sc(NC(=O)c3ccc4ncsc4c3)c2C(N)=O)C1	none
C(=NCCc1ccccc1)c1ccccc1	none
COc1cccc(C(=O)Nc2ccc3c(c2)OCC(C)(C)C(=O)N3)c1OC	none
Cc1ccc(C(=O)c2ccccc2[N+](=O)[O-])cc1	none
Cn1c(=O)c2c(O)c(C=NCc3ccccc3)c(=O)n(-c3ccccc3)c2n(C)c1=O	none
CCC(=O)c1ccc(OCC(O)CNC2CCCCCC2)cc1 (stereo unspecified)	none
Cc1ccc(NC(=O)NCCOc2cc(N3CCN(C)CC3)ncn2)cc1C	none
Cc1ccc(C(C)C)c(OCC(=O)NS(=O)(=O)c2ccc(Br)cc2)c1	none
CCOc1ccccc1N1C(=O)/C(=C/C=C/c2ccco2)SC1=S	RMI FANCM FP 14
COc1ccc(CC(=O)NCC(=O)N2CCOC(c3ccccc3)C2)cc1 (stereo unspecified)	none
CN(/C=C1\Oc2cc(O)ccc2C1=O)Cc1ccccc1	RMI FANCM FP 14
CCOC(=O)c1sc2c(c1O)c(=O)n(-c1ccccc1)c(=S)n2-c1ccccc1	none
Cc1cc(Nc2ccc(N(C)C)cc2)c2ccc(C(F)(F)F)cc2n1	RMI FANCM FP 19
COc1ccc(CC(=O)N2CCN(c3ccc(-c4ccc(C)cc4C)nn3)CC2)cc1OC	none
CSc1nccc(-c2ccc(Br)s2)n1	none
CC(C)c1cc(=O)[nH]c(-n2nc(-c3cccs3)cc2NC(=O)/C=C\c2ccc3c(c2)OCO3)n1	RMI FANCM FP 26
Cc1ccc(C(=O)CSc2nnc3c(n2)[nH]c2ccccc23)cc1	RMI FANCM FP 2
CCOCCCN1COc2ccc3c(=O)c(-c4ccc(Cl)cc4)coc3c2C1	none
CCOC(=O)NC(=O)c1cn(Nc2cccc(C(F)(F)F)n2)c(=O)[nH]c1=O	none
Cc1nc(-c2ccnc(=S)[nH]2)cs1	none
COc1cccc(N2CCc3c(C)c(C#N)c4nc5ccccc5n4c32)c1	RMI FANCM FP 14
O=C(NC(=O)c1csc([N+](=O)[O-])c1)NN1CCOCC1	none
Cc1ccc(C(=O)NN2C(=O)/C(=C/c3ccc(N(C)C)cc3)SC2=S)cc1	none
Cc1n[nH]c(=O)c2c1cnn2C(C)(C)C	none
CC(C)(C)NC(=O)Cn1nc(-c2cccs2)c2sc(N3CCOCC3)nc2c1=O	none
CCOc1cc(C(=O)Nc2ccc3c(c2)NC(=O)C(C)(C)CO3)cc(OCC)c1OCC	none
Nc1nc2ncc(C(=O)O)nc2c(=O)[nH]1	none
Cc1oc(-c2cccc(C(F)(F)F)c2)cc1C(=O)Nc1ccc(S(N)(=O)=O)cc1	none
N#Cc1cc2ccccc2oc1=O	none
Nc1ccc(C(=O)O)c2c(C(=O)O)cccc12	RMI FANCM FP 19
O=C(OCCSCCS(=O)(=O)c1ccc(Cl)cc1)c1cc(Cl)cc(Cl)c1	none
Fc1ccc(N=Cc2ccc3c(c2)OCO3)cc1	none
CCOC(=O)CNC(=O)COc1coc(CN2CCN(c3ccc(F)cc3)CC2)cc1=O	none
CCOC(=O)c1ccc(N=Cc2cc(Cl)cc(Cl)c2O)cc1	RMI FANCM FP 24
Cc1ccc2oc(=O)c(S(=O)(=O)N3CCc4ccccc4C3)cc2c1	none
COc1cc(OC)cc(-c2n[nH]c(=S)o2)c1	none
COC(=O)c1sccc1NC(=O)CSc1nccn2nc(-c3ccc(OC)cc3)cc12	none
COc1cc(NS(=O)(=O)c2ccc3ccccc3c2)ccc1N1CCCCC1=O	none
COc1ccc(CCC(=O)c2c(O)cc(O[C@@H]3O[C@H](CO)C(O)[C@H](O)C3O[C@@H]3O[C@@H](C)[C@H](O)[C@@H](O)[C@H]3O)cc2O)cc1O (stereo partly specified)	none
